KDM5B inhibitor: inhibitors of human KDM5B histone demethylase | Q9UGL1 | KDM5B demethylase, FDH-coupled NADH fluorescence (FDH is formaldehyde dehydrogenase) | Potency, µM (doses to about 57.7 µM), usual class: inhibitors | actives 2.6% (n = 220,000) | AID 1347165; active = well fitted inhibition curve with a large enough effect; note: 0% is about no effect; nearly all actives have a fitted effect of over 70% in size
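Measured: NADH fluorescence change, 30 min, RT. System: KDM5BΔAP 200 nM final, H3K4me3 peptide, α-KG, Fe(II), ascorbate, NAD⁺ plus FDH, pH 7.5 HEPES. Compounds: titrated, 10 min pre-incubation with enzyme.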
The depositor's hits bear a star; ! = not active in a repeat. Only a selection was taken, and hits are over-represented in it overall. Potency is the fitted concentration of half-maximal effect.

Screening Cc1ccc(C(C)NC(=O)Cn2cnc(C#N)n2)cc1C (configuration not stated) returned KDM5B inhibitor inactive.
Screening NS(=O)(=O)c1ccc(N/N=C/c2sc(Nc3ccccc3)nc2Cl)c([N+](=O)[O-])c1 returned KDM5B inhibitor inactive.
For OC(C#Cc1ccccc1)C#CC(O)(c1ccccc1)c1ccccc1 (configuration not stated) the results were KDM5B inhibitor inactive.
CCOC(=O)c1cc(-c2ccc(S(=O)(=O)Nc3ccc(C)cc3Cl)s2)on1 was read as KDM5B inhibitor inactive.
COc1cc(CNC(=O)c2cc(-c3ccc(F)cc3)cc3ncn(C)c23)ccn1 was read as KDM5B inhibitor 32µM*.
`Cc1cc(C)cc(NC(=O)c2cc3n(n2)CC(c2ccc(Cl)cc2)OC3)c1` (configuration not stated) gave KDM5B inhibitor 25µM*.
`O=C(C1CCOCC1)N1CCC(Oc2cnc3c(ccn3-c3cncnc3)c2)CC1` gave KDM5B inhibitor inactive.
Screening FC(F)Oc1ccccc1C=C(c1nc2ccccc2s1)c1nc2ccccc2s1 returned KDM5B inhibitor inactive.
Screening Cc1nn(Cc2cc(=O)oc3c(C)c(O)ccc23)c(=O)c(C#N)c1C returned KDM5B inhibitor inactive.
For Cc1cc(NC(=O)c2cnc3ccccc3n2)ccc1N1CCN(C)CC1 the results were KDM5B inhibitor inactive.
`O=C1CC(c2ccccc2)N(Cc2ccncc2)CCCN(C(=O)NCc2ccc(F)cc2)CCN1` (configuration not stated) gave KDM5B inhibitor inactive.
CCn1cc(S(=O)(=O)N2CCN(c3ccccc3C)CC2)cn1 was read as KDM5B inhibitor inactive.
Screening CCc1noc([C@@H]2CC(F)(F)CN2C(=O)c2ccoc2C)n1 returned KDM5B inhibitor inactive.
Screening COc1ccccc1OCc1ccc(C(=O)O)o1 returned KDM5B inhibitor inactive.
CNC(C)c1ccncc1 (configuration not stated) was read as KDM5B inhibitor 16µM*.
For O=C(/C=C/c1ccc(-c2ccc(F)cc2)o1)N(C1CCCCC1)C1CCCCC1 the results were KDM5B inhibitor inactive.
For Cc1cnc(C(=O)N2CCCC(c3nc(C4CCOCC4)no3)C2)cn1 (configuration not stated) the results were KDM5B inhibitor 32µM*.
COC(=O)c1c(NC(=O)CSc2ccccn2)sc2c1CCCC2 was read as KDM5B inhibitor inactive.
Screening COc1ccc(S(=O)(=O)N2CCCCC2)cc1NC(=O)Cc1nn(C)c(=O)c2ccccc12 returned KDM5B inhibitor inactive.
For Cn1c(Cn2cccn2)nnc1C1CC(NC(=O)c2sccc2N)C1 (configuration not stated) the results were KDM5B inhibitor 16µM*!.
`COCC(=O)Nc1ccc(-c2noc([C@@H]3CCCN3Cc3cccc(C#N)c3)n2)cn1` gave KDM5B inhibitor inactive.
Screening COc1ccc(CNC(=O)C[C@@H]2c3nc(NC(=O)c4c(F)cccc4F)sc3C[C@@H]3[C@](C)(CO)[C@H](O)CC[C@]32C)cc1 returned KDM5B inhibitor 28µM*.
Screening O=C(NCc1csc(-c2cnccn2)n1)[C@H]1CCC[C@H](O)C1 returned KDM5B inhibitor 28µM*.
`O=C(NC(C1CC1)C1CC1)c1n[nH]c(=O)c2ccccc12` gave KDM5B inhibitor inactive.
O=C(CCCCN1CCC(c2ccccc2)C1)c1ccccc1 (configuration not stated) was read as KDM5B inhibitor inactive.
`Cc1ccc(S(=O)(=O)NCC2CCC(C(=O)NCC(=O)N3CCc4ccccc4C3)CC2)cc1` (configuration not stated) gave KDM5B inhibitor inactive.
CCCC(C)NC(=O)N1CCN(C(=O)Cc2c[nH]c3ccccc23)CC1 (configuration not stated) was read as KDM5B inhibitor inactive.
Screening Cc1ccc(CCC(=O)Nc2cnc3ccccc3c2)cc1 returned KDM5B inhibitor inactive.
`CCC(C)Nc1nc(-c2ccc(NC(C)=O)cc2)cs1` (configuration not stated) gave KDM5B inhibitor inactive.
For CN(CC(=O)Nc1ccc(OC(F)(F)F)cc1)C(=O)c1n[nH]c2ccccc12 the results were KDM5B inhibitor inactive.
`COc1c(CNC(C)c2nnc3n2CCCCC3)c(C(C)C)nn1C` (configuration not stated) gave KDM5B inhibitor inactive.
For COc1cc(Cl)ccc1C(=O)N(C)C1CCc2nnc(C)n2CC1 (configuration not stated) the results were KDM5B inhibitor inactive.
Screening O=C(Nc1ccc(S(=O)(=O)Nc2cnc3ccccc3n2)cc1)c1ccc(Br)cc1 returned KDM5B inhibitor inactive.
`O=C(NCc1ccc(F)cc1)c1ccc2oc(=O)n(Cc3ccccc3)c2c1` gave KDM5B inhibitor inactive.
